What follows are molecules tested against Shiga toxin 2 (Escherichia coli O157:H7) (UniProt P09385+P09386) (assay: E. coli 0.157:H7 Shiga Toxin SOP - stx2 screening assay). Settings: 30 µM.
Type: functional
Parameters: scale not given: direction of the effect not stated beside the values
`Cc1ncccc1NC(=O)[C@H]1C[C@@H]2CCN(Cc3nccs3)C[C@@H]2O1` was tested, and the Percent Effect was 0.675%.
`CCc1cnc(N2CCC3(CC2)CN(c2cccnc2)C(=O)CO3)nc1` showed a Percent Effect of -6.76%.
`CCSc1ccc(C(=O)Nc2c(C)nn(C(C)C)c2C)cn1` showed a Percent Effect of -37.7%.
Work on `COc1ncccc1CNC(=O)c1cccnc1O` yielded a Percent Effect of -17.1%.
Work on `c1ccc(Cn2ccnc2CN2CCOC(Cn3cccn3)C2)cc1` (stereo not given) yielded a Percent Effect of 8.78%.
Molecule `Cc1nc(N2CCCC2)nc2c1CN(C(C)C)CC2` has a Percent Effect of -13.3%.
`Cc1cccnc1NC(=O)NC(C)Cn1cccn1` (stereo not given) was tested, and the Percent Effect was 15.4%.
With `Cc1cc2cc(C(=O)N3CC[C@H](O)[C@]4(CCCO4)C3)ccc2o1` the Percent Effect was -10.1%.
`Cc1ncsc1C(=O)Nc1cccc(OCC(F)F)n1` was tested, and the Percent Effect was 1.86%.
`CC(NC(=O)NCCCc1n[nH]c(N)c1C#N)c1cccs1` (stereo not given) gave a Percent Effect of -34.7%.
`COCCN(C)C[C@@H]1CN(C(=O)c2cccc(C(F)(F)F)c2)C[C@@H]1CO` showed a Percent Effect of 8.62%.
In the case of `N#CCCCS(=O)(=O)N1CCCC1CC(=O)c1cccs1` (stereo not given), the Percent Effect is reported as 12%.
`NC(=O)c1ccc(CN2CCCC(O)C2)cc1` (stereo not given) gave a Percent Effect of -9.74%.
For `CN1CCc2onc(CNc3ncccn3)c2C1`, the Percent Effect was -1.52%.
Molecule `CC(C)CCCNC(=O)Nc1ccc(F)c(C(N)=O)c1` has a Percent Effect of -45.5%.
In the case of `O=C(c1c[nH]c(=O)c(Cl)c1)N1C[C@@H]2CC[C@H](C1)N(Cc1ccccc1)C2`, the Percent Effect is reported as 3.61%.
For `O=C1NC2(CCN(C(=O)Cc3ccsc3)CC2)CC1c1ccncc1` (stereo not given), the Percent Effect was -5.98%.
Molecule `COc1ccccc1OCC(=O)Nc1ncccc1Cl` has a Percent Effect of 1.67%.
Molecule `c1ccc2sc(CN3CCOC(Cn4cccn4)C3)nc2c1` (stereo not given) has a Percent Effect of 27.3%.
For `Cc1occc1C(=O)N1CCC2(CCC2NC(=O)c2ccn(C)c2)CC1` (stereo not given), the Percent Effect was 13.8%.
`O=C(Cn1c(=O)n(Cc2ccco2)c2ncccc21)NC1CCCCC1` gave a Percent Effect of -5.4%.
`CN(CCNC(=O)c1scnc1Cl)c1ccccc1` gave a Percent Effect of -17.4%.
With `Cc1ccc(C(N)c2cccc(S(C)(=O)=O)c2)cc1` (stereo not given) the Percent Effect was -0.145%.
`CC(C)Oc1cccc(C(O)CNC(=O)CCc2ccncc2)c1` (stereo not given) was tested, and the Percent Effect was -21.1%.
With `Cc1cnc(CN(C)CC2CCCN2c2cccnn2)cn1` (stereo not given) the Percent Effect was 7.46%.
Molecule `CCS(=O)(=O)N1CCO[C@H]2[C@H](OCC3CCCC3)CC[C@@H]21` has a Percent Effect of -8.34%.
Work on `CC(C)c1cc(NC(=O)c2ccc(C(=O)NC(C)(C)C)cc2)[nH]n1` yielded a Percent Effect of -39.3%.
`CC(C)N(C)C(=O)C1=NOC2(CCN(C(=O)c3ccccn3)C2)C1` (stereo not given) was tested, and the Percent Effect was 3%.
`Cc1cnn(CCNCCCOc2ccccc2)c1` showed a Percent Effect of -1.37%.
In the case of `CC(=O)N1CC[C@@H]2CN(C(=O)c3ccco3)CCO[C@@H]2C1`, the Percent Effect is reported as -3.17%.
`COc1ccc2c(c1)C1(CCN(Cc3ccncc3)CC1)N(C)CC2` gave a Percent Effect of -1.38%.
`Cc1ccc(NC(=O)N2C[C@H]3CC[C@@H]2CN(Cc2cscn2)C3)cc1` gave a Percent Effect of 8.71%.
Work on `COc1ccc(CN2CCc3ncnc(C4CCOC4)c3CC2)cc1` (stereo not given) yielded a Percent Effect of -53.7%.
`Cc1ccc2cnn(CCC(=O)Nc3c(C)nn(C)c3C)c2c1` was tested, and the Percent Effect was -34.7%.
With `Cc1nnc2n1CCN(Cc1csc(-c3ccc(F)cc3)n1)C2` the Percent Effect was 3.01%.
In the case of `CCc1noc(C)c1C(=O)N(C)Cc1ncc(C)c(OC)c1C`, the Percent Effect is reported as 16.8%.
Molecule `Cc1cc(CNCc2c(C)nn(C)c2N2CCOCC2)no1` has a Percent Effect of 16.5%.
Molecule `c1nc2n(n1)CC(NCc1nc(-c3ccsc3)no1)CC2` (stereo not given) has a Percent Effect of 10.5%.
`Cc1cnc(CN2CCC(N(C)Cc3nnc(C4CC4)n3C)C2)cn1` (stereo not given) was tested, and the Percent Effect was 5.3%.
In the case of `COc1ccc(-c2noc(C(=O)NCCN3CCCCC3)n2)cc1OC`, the Percent Effect is reported as -77.4%.
